Test results as given in the supplement of paper PMC3724861.
The full list was thinned out, with hits kept by preference. The true hit rate is not given.

Test system: T1, Caupolican (Caup) homeodomain DNA-binding domain
T1 sequence: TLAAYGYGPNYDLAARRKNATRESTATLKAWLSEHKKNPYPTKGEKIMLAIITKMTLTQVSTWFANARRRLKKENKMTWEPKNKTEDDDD
Assay: PBM E-score (8-mer, recovered from the published 9-mer minima) (E-score (dimensionless, -0.5 to 0.5)); Drosophila protein; higher = stronger relative binding preference, active = 0.31 or more
Description: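 Protein binding microarray (PBM): in vitro transcribed/translated Caupolican (Caup) homeodomain DNA-binding domain (residues 214-303) applied at 100 nM to a universal 8-mer PBM array (Agilent AMADID 015681). The 8-mer enrichment score (E-score, range -0.5 to 0.5) was computed, and each 9-mer score is the minimum E-score of its two constituent 8-mers. The E-score is the same for a 9-mer and its reverse complement; 0.31 is the stated binding threshold.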

PBM E-score, inactive:
CTCGCACA -0.0236, GATTACCA 0.0721, ACGTTACA 0.282, TCAGTGAA -0.0554, CGAACATC 0.279, CGACAACC 0.186, ATTGTTCA 0.184, AGTGTATA 0.14, TTAGACAA 0.206, GACATCGA 0.24, CAGTACAA 0.304, CCGATGCG -0.173, ATCTGTTG 0.128, CTCTGGGC -0.214, AGACAGGC -0.00368, CACCTACC -0.0826, CTTGCTGC -0.0454, TCCATGCA -0.0253, CTCGTGAA 0.027, AAAATACT 0.04, ATTGTCTA 0.194, CTATTCCA 0.057, CACATGCA 0.166, CTGACAAC 0.281, ATCAAGAT 0.0803, TCTGTACA 0.281, GGTTGTAC 0.222, GCCATGGC -0.246, CTTTCCTA -0.094, GACATATC 0.256, CTTAGACA 0.0709, AGATGACA 0.227, GAAACATA 0.258, GAGCTGTA 0.079, ATCCATGA 0.0343, ACACATGG 0.167, ACGTAACG 0.0522, CCAGTCAG -0.104, AAACGTGG -0.051, AGGTAACT 0.0502, ATATGAAT 0.107, CTGTATTA 0.159, CACATGTG 0.18, ATGGTGTC 0.142, AGATTTGA 0.0967, GTTAGTGA 0.152, ATTTGTTA 0.219, ATCATGGG -0.0312, ACGACTTC 0.0231, AAGTCGTG 0.0196, GTCGCGAA 0.00326, AAATGTCG 0.144, CGACATCC 0.134, ACTTGTAG 0.297, GATGTCGC 0.201, ATTGTAAC 0.308, GGGTACAA 0.242, CATCTTGC 0.0649, AGGACATC 0.233, AAAAAAGA -0.0444, CCATGAAC 0.0647, AAATGTTG 0.201, ATATCTAC 0.166, GTGTTAAA 0.246, GATCTCGC -0.112, AACATACG 0.28, ACTTGTGC 0.0346, GTTGGATA 0.0774, AGATATCC 0.0875, CAGTGTTA 0.24, TATAGAAA 0.118, CATACATC 0.251, CCTTAAGG -0.154, ATTACAGG 0.244, AAAATGTA 0.166, AAAGAGTA 0.0035, CGCGAACG -0.0783, CGGCCTAC -0.0509, ATCGCACC -0.0473, ACATCAAC 0.235, GACTTCGA -0.0675, CCAACAAG 0.196, ATTAGCGG -0.0813, ACCAACCC -0.0241, AACAAATG 0.174, AAGCCGGG -0.179, ACACTCTA 0.0891, GACAAGGC 0.205, AACATTTA 0.275, GAGAGCTC -0.215, ATGTGTGG 0.0766, ATATTCGC 0.0752, AACACAAG 0.228, ACATGTGG 0.308, CATACAAG 0.3, ATCTCCCC -0.153, CGTGTAGA 0.29, TTCACGAA 0.0673, AGTTTCAG -0.0628, CACAAGCA 0.15, ACCAAGTA 0.0922, ATCGTGGA -0.0656, GACAAATA 0.218, AATCTCAG 0.0346, CTGTTAGA 0.105, CTCTTTTC -0.1, CAAGTAAG 0.0621, GACGCACA -0.0232, CGGGAACA 0.176, CCCTGTAA 0.161, CAGACTGC -0.0434, AAGTTCGC -0.11, CATATCGG 0.0413, ACAACTTG 0.271, CCCCAAAC -0.0197, GCCTATCA -0.108, TGAGGCAA -0.0847, ATTGTCCG 0.122, ATCATAAC 0.156, CCTCTGTC -0.0145, CATCTCAG -0.0232, GCATGGAC -0.00539, GCTGCGGA -0.178, CAACCCCA -0.102, AAGCATAA 0.0796, AACCACAC 0.0803, TCTACACA 0.157, GACGCGTC -0.0916, CGTTATAC 0.0592, ACACATGA 0.265, CCGGGTGC -0.287, TCATTTAA 0.167, AATACAAA 0.284, GATTGACA 0.276, AAGCATCA 0.0394, AGTCCGGG -0.154, CTGTAAAC 0.18, CTACAAGC 0.29, GGCATGCA 0.0214, AAAACATA 0.284, GAGATGGA -0.0584, CCATATCA 0.0253, GCACGTCC -0.0893, CACTACAA 0.266, AGTAACAG 0.19, CCAAGATA 0.106, TATCGCAA 0.0789, GTATTACA 0.288, CTTCCGGA -0.173, GCACACAC 0.0659, CTTTGCTC -0.0311, ATTCAGTG 0.034, CGTGTTAC 0.282, ACGGCTTG -0.133, AACACATT 0.264, ACCCGCGT -0.0456, AATGTTAG 0.253, CTTAAACA 0.159, GATGTAGA 0.208, ATGTCAGG 0.209, CCGAGCAG -0.0223, CGACATCA 0.284, CTTTGTAC 0.229, AACAAGCA 0.308, ATGATGTG 0.0894, AGAACACT 0.108, CTCTGAAG -0.17, GTCGTTCA 0.0698, ACACGTCG 0.212, CGCATGAC -0.0417, ACTGTTCA 0.0851, ATTTGTAA 0.277, GACACATA 0.264, AAACACTA 0.193, ACATAAAG 0.215, ACGTCACG 0.0623, CCTTGCTA 0.0673, ACCATGAT 0.158, CCGGTAAC -0.0103, AGATGTTG 0.203, CCTGGCAA -0.121, CACGCAAA 0.0933, ATCGCAAG -0.0386, GCGATACA 0.217

PBM E-score, active:
AATGTAAA 0.323, AACATGGT 0.37, AGAACACG 0.33, ACATGACT 0.374, CCCTTGTA 0.337, GTATACAA 0.318, ACATATCA ≥ 0.321, ACATGTTA 0.452, ACACGGAT 0.339, TGTTGTAA 0.377, ACATGTAC ≥ 0.48, AAACAACA 0.363, ATGTCGTA 0.337, ATGTCATA 0.4, AACTACAT 0.408, TAACACAA 0.319, ATCAACAT 0.371, AACAACAA 0.394, AACAATGT 0.345, CTATGTAC 0.381, ATGATGTC 0.312, AACATGTT 0.45, CCGTGTTC ≥ 0.382, ATGTAAAA 0.354, AACACATG 0.313, ACTACATG 0.428, ACACGGTA 0.327, AGATACAT 0.368, CTTGTGTA ≥ 0.341, GAACACGA 0.32, TACGAACA 0.31, AACATATT ≥ 0.347, AAACTACA 0.331, CATGAACA 0.32, TGTACACA 0.407, ATGTAATA 0.383, AATTACAA 0.396, GATACATA 0.321, ACATGTCA 0.461, AATACAAG 0.346, TAGTACAA 0.38, ACATCATA 0.318, ATGTAAAT 0.352, ACACAATA 0.31
